Results filed as inconclusive are left out. Activity calls are given as the source filed them. Unless noted, calls follow the shape of the dose curve; as a rule, active = well fitted curve in the direction sought with a large enough effect; inconclusive = small, poorly fitted or top-dose-only effect, or another doubt; inactive = no such curve, though single readings can be large; an effect the other way counts as inactive or inconclusive.
Assays:
[1] = target: Cytochrome P450 1A2 (Homo sapiens) (UniProt P05177); experiment: p450-cyp1a2 (AID 410; calls by dose curve; also: potency is read from the fitted curve at half-maximal effect;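 as to activity change, negative = inhibition: -100% = full effect of reference inhibitor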)
In short: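 20nM CYP1A2, 100uM Luciferin-ME (=Km), 100mM KPO4; cpd 10 min RT; +NADPH regen, 60 min RT; stop/detect 20 min; luminescence. Normalized to furafylline 57 uM = full inhibition.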

[2] = target: Glucocorticoid receptor (Homo sapiens) (UniProt P04150); experiment: GR-GFP Redistribution (AID 450;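 active = compounds whose dose series gives a full or clear partial fitted curve of increased nuclear translocation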; also: potency is read from the fitted curve at half-maximal effect); conditions: U2OS GR-GFP nuclear translocation, laser cytometry, 2 h
[3] = target: Mitogen-activated protein kinase 10 (Mus musculus) (UniProt Q61831); experiment: JNK3 AlphaScreen Assay (AID 530; active = well fitted curve in either direction with a large enough effect, not every such curve was filed as active;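 also: kinase came from lysate of stimulated human HepG2 cells; signal reports phosphorylation of biotinylated GST-cJun 1-79 at Ser73 with 10 µM ATP; % is scaled to controls: 0 for no effect and ±100 for the full control effect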)
In short: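 Kinase buffer: 20 mM Tris-HCl pH 7.6, 10 mM MgCl2, 1 mM DTT, 0.1 mM Na3VO4, 0.01% Tween-20; ATP 10 uM. Substrate biotin-GST-cJun(1-79), enzyme from activated HepG2 lysates. Detection by Ser73 phospho-antibody AlphaScreen.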

[4] = target: 3',5'-cyclic-AMP phosphodiesterase 4B (Homo sapiens) (UniProt Q07343); experiment: qHTS Assay for Inhibitors of PDE-IV (AID 607; active = well fitted activation curve with a large enough effect in the main read-out, with a control signal flat, not every such curve was filed as active; also: % of control where 0% means no effect)
In short: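 The readout is membrane depolarisation from a cAMP-sensing CNG channel, detected with a potential dye at ex 535/em 590. Cells were HEK293-derived (endogenous PDE-IV) at 1000 cells/well, titrated up to 22.9 uM final.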

[5] = qHTS Assay for Lipid Storage Modulators (AID 1519; calls by dose curve); conditions: Drosophila S3 cells, BODIPY lipid droplet/cell ratio, laser cytometry, cells loaded with oleic acid; for activity change, negative = inhibition: at 57.5 µM (top of the series)
In short: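 Cells seeded at 5,000 per well were treated with compounds over a concentration series and loaded with oleic acid (400 uM, as added). Lipid droplet fluorescence (488 nm excitation, 500-530 nm channel) was read by laser-scanning cytometry and normalized to 20 uM Triacsin C.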

[6] = target: Ubiquitin carboxyl-terminal hydrolase 1 (Homo sapiens) (UniProt O94782); experiment: Inhibitors of USP1/UAF1: Pilot qHTS (AID 504865); also: nearly all actives have a fitted effect of over 35% in size; also: potency is read from the fitted curve at half-maximal effect
In short: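 1nM USP1/UAF1 + cpd, 15 min RT; start w/ Ub-Rho 150nM final; kinetic FL 480/540 nm, 6 reads q60 s. Buffer 50mM HEPES pH 7.8, 0.5mM EDTA, 1mM TCEP, 0.01% Tween-20, 0.1 mg/ml BSA.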

[7] = target: DNA dC->dU-editing enzyme APOBEC-3G (Homo sapiens) (UniProt Q9HC16); experiment: qHTS for inhibitors of Vif-A3G interactions: Validation (AID 588379); also: 0% is about no effect
In short: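 Yellow fluorescence (Ex 488, Em 500-530) of Vif-coexpressing HeLa A3G-eYFP cells, scanned by Acumen cytometer, reports blocked A3G degradation. Cells plated at 700/well overnight at 37 deg C before compound addition, then a further overnight compound incubation at 37 deg C.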

[8] = test system: Zika virus NS2B-NS3 protease; experiment: Primary screen GU AMC qHTS for Zika virus inhibitors (AID 1347154);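 also: 0% = no-inhibitor control and -100% = no-enzyme control; nearly all actives have a fitted effect of over 70% in size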
In short: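 Fluorogenic AMC-substrate cleavage by noncovalent NS2B-NS3 protease complex (25 nM, pH 8.0 Tris buffer with Tween 20) followed for 15 minutes at room temperature (~20% conversion). Percent inhibition from ex340/em450 signal change, fitted by 4-parameter Hill equation.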

[9] = Primary qHTS for small molecule stabilizers of the endoplasmic reticulum resident proteome: Secreted ER Calcium Modulated Protein (SERCaMP) assay (AID 1508630); also: % is scaled to controls: 0 for no effect and ±100 for the full control effect
In short: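 The SH-SY5Y reporter protocol was run at 3 concentrations up to 38.3 uM (primary) or 11 concentrations (follow-up): 16 h compound, 100 nM thapsigargin for 4 h, then extracellular luciferase luminescence.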

[10] = target: Glucocorticoid receptor (Homo sapiens) (UniProt P04150); experiment: GR-EFC Redistribution (AID 451; calls by dose curve; also: potency is read from the fitted curve at half-maximal effect); conditions: CHO-K1 GR-EFC translocation, beta-gal luminescence, 2 h
In short: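 Translocation of GR-ED fusion to nuclear EA restores b-gal, read by luminescence after 1 h room-temperature detection. Engineered CHO-K1 biosensor cells, 1,000/well, exposed 2 h at 37 C to titrations up to 46 uM final.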

[11] = target: Cytochrome P450 2C9 (Homo sapiens) (UniProt P11712); experiment: qHTS Assay for Inhibitors and Substrates of Cytochrome P450 2C9 (AID 883); also: potency is read from the fitted curve at half-maximal effect; nearly all actives have a fitted effect of over 60% in size
In short: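 Turnover of Luciferin-H (100uM, KM) by 10nM human CYP2C9 was measured over 60 min at 37C with NADPH regeneration; inhibitors and some substrates reduce luminescence. Data normalized to sulphaphenazole 57uM.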

[12] = AP1 Signaling Pathway (AID 357; active = well fitted curve in either direction with a large enough effect, not every such curve was filed as active;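 also: ME-180 reporter cells stimulated with EGF at its EC50 level; % is scaled to controls: 0 for no effect and ±100 for the full control effect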); conditions: ME-180 AP-1-bla reporter, EGF-induced, beta-lactamase ratio, 5 h; at 38 µM (top of the series)
In short: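 Cells are seeded overnight, exposed to compound titrations and an EC50 level of EGF for 5 hours at 37 °C, then loaded with CCF4 dye for 2.5 hours. Beta-lactamase activity under the AP-1 element is read as a blue/green ratio.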

[13] = NFAT Signaling Pathway (AID 444; active = well fitted curve in either direction with a large enough effect, not every such curve was filed as active;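 also: carbachol stimulus at about its EC50 of 1 µM final; % is scaled to controls: 0 for no effect and ±100 for the full control effect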); conditions: Jurkat NFAT-bla M1, carbachol, beta-lactamase ratio, 5 h; at 38 µM (top of the series)
In short: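 Read-out: CCF4 FRET ratio (460 nm/530 nm) after 1 h RT dye loading, used for %activity and AC50 from titration series. Cells: Jurkat NFAT-β-lactamase/M1 line, treated with compound plus 1 uM carbachol for 5 h, 37 °C.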

[14] = Stat Signaling Pathway (AID 446; active = well fitted curve in either direction with a large enough effect, not every such curve was filed as active); conditions: ME-180 (cervical carcinoma) SIE beta-lactamase reporter, IL-6 stimulated, 5 h; at 38 µM (top of the series)
In short: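 Emission at 460 and 530 nm (excitation 405 nm) reports SIE-controlled beta-lactamase in ME-180 cells. Cells received compound with 40 pM IL-6 for 5 hrs at 37 C; data scaled between 300 pM IL-6 and 125 nM JAK-inhibitor controls.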

[15] = target: Guanine nucleotide-binding protein G(i) subunit alpha-1 (Homo sapiens) (UniProt P63096); experiment: qHTS Assay for Inhibitors of RGS12 GoLoco Motif Activity (Green Fluorophore) (AID 879);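 also: 0% = labeled peptide with Gαi1 and full inhibition = labeled peptide alone without protein; negative values mean loss of peptide binding seen as reduced polarization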
In short: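 A drop in FITC polarization marked displacement of the FITC-tagged RGS12 GoLoco peptide (10 nM) from Gαi1 (50 nM). Compounds were incubated 10 min at room temperature in Tris pH 7.5 buffer containing 150 mM NaCl, 0.1 mM GDP and 0.05% NP40; unlabeled peptide titration served as control.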

[16] = qHTS Assay for Identification of Small Molecule Agonists for Thrombopoietin (TPO) Signaling Pathway (AID 917); also: % is scaled to controls: 0 for no effect and ±100 for the full control effect
In short: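 Ba/F3 (mouse) + hTPO receptor + GpIIb-promoter luciferase; IL-3 withdrawn overnight; compound + 26 pM TPO (EC50), 24 hrs, 37 C, 5% CO2; Steadylite luminescence, 10 min RT.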

[17] = target: Pyruvate kinase (Leishmania mexicana) (UniProt Q27686); experiment: qHTS Validation Assay for Inhibitors of Leishmania Mexicana Pyruvate Kinase (AID 945);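 also: 0% = DMSO only neutral control wells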
In short: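 Eight-point qHTS titrations in triplicate, data normalized to DMSO neutral control. Reaction: 0.2 nM LmPYK E451W mutant, 0.5 mM PEP, 0.1 mM ADP, 7 mM MgCl2, pH 7.2, one hour at room temperature; luminescent ATP detection.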

[18] = target: Pyruvate kinase PKM (Homo sapiens) (UniProt P14618); experiment: qHTS Assay for Activators of Human Muscle Pyruvate Kinase (AID 954; active = well fitted curve in the direction sought with a large enough effect, not every such curve was filed as active;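 also: 0% = uninhibited enzyme and -100% = no enzyme or full thiadiazolimine inhibition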)
In short: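 PKM2, human, >95% pure, 0.1 nM; PEP 0.5 mM (Km), ADP 0.1 mM; 50 mM imidazole pH 7.2, 50 mM KCl, 0.01% Tween 20, 0.05% BSA; 1 h RT; luciferase luminescence readout.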

[19] = target: Alpha-galactosidase A (Homo sapiens) (UniProt P06280); experiment: Counterscreen for Glucocerebrosidase Inhibitors: qHTS Assay for Human alpha-Galactosidase at pH 4.5 (AID 992); also: 0% is about no effect
In short: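 Fluorogenic 4-MU alpha-D-galactoside (80 uM) hydrolysis, 2 nM enzyme, pH 4.5 citrate buffer + 0.005% Tween-20; 20 min RT; NaOH/glycine pH 10 stop; Ex365/Em440. Compounds titrated 0.7 nM–77 uM; Hill-equation AC50.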

[20] = target: alpha-glucosidase (Oryza sativa, rice) (UniProt Q653V4); experiment: Counterscreen for Glucocerebrosidase Inhibitors: qHTS Assay for Rice alpha-Glucosidase at pH 5.0 (AID 997);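 also: 0% = full activity with enzyme and -100% = basal without enzyme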
In short: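 Endpoint fluorogenic assay at pH 5.0: compounds (0.7 nM to 77 uM) titrated against 4 nM rice enzyme and 400 uM 4-MU-alpha-glucoside for 20 min at room temperature; NaOH/glycine stop, read ex 365/em 440 nm, Hill-fitted AC50.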

[21] = measured here: cell count channel max response
[22] = measured here: lipid channel max response

Chain of Cytochrome P450 1A2 (Homo sapiens) (P05177 whole entry, looked up): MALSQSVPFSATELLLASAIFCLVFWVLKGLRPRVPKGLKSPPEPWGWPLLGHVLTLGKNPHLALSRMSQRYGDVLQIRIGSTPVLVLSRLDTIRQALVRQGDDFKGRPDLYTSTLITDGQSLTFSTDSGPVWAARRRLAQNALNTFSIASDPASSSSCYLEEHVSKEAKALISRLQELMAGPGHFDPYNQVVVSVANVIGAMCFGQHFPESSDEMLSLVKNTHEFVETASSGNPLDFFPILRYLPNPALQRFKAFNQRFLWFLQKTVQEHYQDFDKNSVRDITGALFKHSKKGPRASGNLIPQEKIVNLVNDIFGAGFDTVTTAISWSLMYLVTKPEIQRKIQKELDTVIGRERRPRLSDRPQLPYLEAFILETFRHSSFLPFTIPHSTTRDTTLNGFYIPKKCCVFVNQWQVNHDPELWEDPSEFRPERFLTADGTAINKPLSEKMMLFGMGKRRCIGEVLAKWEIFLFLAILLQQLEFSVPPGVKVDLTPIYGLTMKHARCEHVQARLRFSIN
Chain of Ubiquitin carboxyl-terminal hydrolase 1 (Homo sapiens) (O94782 whole entry, looked up): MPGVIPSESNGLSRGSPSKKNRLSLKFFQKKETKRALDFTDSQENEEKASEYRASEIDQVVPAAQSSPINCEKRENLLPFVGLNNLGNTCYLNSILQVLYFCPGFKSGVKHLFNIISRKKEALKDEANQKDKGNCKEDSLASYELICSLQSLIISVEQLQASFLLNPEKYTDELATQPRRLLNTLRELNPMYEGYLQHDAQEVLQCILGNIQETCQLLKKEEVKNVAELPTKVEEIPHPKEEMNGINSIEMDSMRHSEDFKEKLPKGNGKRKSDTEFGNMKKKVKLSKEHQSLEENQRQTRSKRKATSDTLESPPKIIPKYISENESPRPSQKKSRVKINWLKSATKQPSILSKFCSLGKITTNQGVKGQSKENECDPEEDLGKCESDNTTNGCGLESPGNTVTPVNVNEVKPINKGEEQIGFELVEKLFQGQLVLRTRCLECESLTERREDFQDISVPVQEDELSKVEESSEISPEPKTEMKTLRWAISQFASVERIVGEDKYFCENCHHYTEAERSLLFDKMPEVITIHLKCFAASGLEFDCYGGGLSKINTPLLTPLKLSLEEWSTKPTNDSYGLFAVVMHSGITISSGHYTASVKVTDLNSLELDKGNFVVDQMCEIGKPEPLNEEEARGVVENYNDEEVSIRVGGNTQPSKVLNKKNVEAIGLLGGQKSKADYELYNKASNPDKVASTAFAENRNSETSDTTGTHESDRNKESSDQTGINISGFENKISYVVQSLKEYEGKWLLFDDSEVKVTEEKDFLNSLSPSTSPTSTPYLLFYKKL
Chain of DNA dC->dU-editing enzyme APOBEC-3G (Homo sapiens) (Q9HC16 whole entry, looked up): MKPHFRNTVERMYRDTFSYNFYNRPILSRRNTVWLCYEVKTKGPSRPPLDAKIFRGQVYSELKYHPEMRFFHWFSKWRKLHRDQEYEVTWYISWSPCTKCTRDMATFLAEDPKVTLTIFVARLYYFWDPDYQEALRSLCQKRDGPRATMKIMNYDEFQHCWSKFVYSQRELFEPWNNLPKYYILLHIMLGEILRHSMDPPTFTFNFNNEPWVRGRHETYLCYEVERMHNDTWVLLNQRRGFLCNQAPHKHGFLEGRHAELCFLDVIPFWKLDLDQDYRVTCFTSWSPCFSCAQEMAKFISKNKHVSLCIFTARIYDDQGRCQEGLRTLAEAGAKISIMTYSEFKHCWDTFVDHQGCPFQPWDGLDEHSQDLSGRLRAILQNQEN
Chain of 3',5'-cyclic-AMP phosphodiesterase 4B (Homo sapiens) (Q07343 whole entry, looked up): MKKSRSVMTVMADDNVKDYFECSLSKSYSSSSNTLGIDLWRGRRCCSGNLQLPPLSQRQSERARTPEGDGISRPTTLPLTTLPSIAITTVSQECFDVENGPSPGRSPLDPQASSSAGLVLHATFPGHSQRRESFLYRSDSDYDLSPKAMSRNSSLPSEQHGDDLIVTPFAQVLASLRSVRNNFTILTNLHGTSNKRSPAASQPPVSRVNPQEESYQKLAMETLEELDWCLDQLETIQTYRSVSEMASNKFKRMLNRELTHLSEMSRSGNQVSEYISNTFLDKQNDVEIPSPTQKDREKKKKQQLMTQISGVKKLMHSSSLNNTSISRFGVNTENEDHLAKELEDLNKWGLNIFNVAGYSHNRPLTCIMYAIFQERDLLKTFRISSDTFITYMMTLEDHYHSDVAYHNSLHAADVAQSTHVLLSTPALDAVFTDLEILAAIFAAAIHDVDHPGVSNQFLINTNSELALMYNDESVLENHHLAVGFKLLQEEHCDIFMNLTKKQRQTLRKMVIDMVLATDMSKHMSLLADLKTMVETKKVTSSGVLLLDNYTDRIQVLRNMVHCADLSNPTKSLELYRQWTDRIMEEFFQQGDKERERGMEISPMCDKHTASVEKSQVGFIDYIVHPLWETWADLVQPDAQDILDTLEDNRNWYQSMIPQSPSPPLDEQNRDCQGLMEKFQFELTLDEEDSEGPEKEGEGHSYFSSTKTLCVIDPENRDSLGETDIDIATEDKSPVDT
Chain of Glucocorticoid receptor (Homo sapiens) (P04150 whole entry, looked up, the tested form may be a part): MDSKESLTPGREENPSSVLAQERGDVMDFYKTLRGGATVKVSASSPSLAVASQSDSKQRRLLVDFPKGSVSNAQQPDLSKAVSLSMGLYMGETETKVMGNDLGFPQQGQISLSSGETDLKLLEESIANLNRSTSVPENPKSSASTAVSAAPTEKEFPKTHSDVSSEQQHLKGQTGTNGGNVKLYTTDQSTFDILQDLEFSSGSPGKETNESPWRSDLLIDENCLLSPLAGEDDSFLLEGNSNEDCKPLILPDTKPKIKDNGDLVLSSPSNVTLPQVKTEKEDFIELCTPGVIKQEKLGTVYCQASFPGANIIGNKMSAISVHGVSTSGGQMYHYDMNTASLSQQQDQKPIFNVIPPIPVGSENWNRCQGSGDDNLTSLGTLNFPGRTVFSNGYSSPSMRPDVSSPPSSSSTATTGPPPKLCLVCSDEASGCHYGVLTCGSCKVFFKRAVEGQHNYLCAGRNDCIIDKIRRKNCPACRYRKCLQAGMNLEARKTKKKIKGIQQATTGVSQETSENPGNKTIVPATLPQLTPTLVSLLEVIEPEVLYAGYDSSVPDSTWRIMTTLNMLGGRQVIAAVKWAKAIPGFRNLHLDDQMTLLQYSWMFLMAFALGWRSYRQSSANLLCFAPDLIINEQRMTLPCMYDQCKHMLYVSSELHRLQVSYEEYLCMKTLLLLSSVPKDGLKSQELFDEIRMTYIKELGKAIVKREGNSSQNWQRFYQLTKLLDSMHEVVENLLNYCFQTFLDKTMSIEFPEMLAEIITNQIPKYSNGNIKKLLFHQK
Chain of Pyruvate kinase (Leishmania mexicana) (Q27686 2-499 E452W): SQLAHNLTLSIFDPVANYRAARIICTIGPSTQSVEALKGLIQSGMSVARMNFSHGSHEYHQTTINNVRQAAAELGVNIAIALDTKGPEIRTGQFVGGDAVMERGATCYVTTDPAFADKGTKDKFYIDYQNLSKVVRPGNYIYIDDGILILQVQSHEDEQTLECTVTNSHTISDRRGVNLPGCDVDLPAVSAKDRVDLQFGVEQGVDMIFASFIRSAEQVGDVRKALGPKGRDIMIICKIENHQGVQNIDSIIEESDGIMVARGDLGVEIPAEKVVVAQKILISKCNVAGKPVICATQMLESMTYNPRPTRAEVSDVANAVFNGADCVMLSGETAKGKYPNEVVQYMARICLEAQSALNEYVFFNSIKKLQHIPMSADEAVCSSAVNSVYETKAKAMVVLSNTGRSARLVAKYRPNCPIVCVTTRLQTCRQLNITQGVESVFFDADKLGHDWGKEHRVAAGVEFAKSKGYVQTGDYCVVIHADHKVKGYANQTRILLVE
Chain of Pyruvate kinase PKM (Homo sapiens) (P14618 whole entry, looked up): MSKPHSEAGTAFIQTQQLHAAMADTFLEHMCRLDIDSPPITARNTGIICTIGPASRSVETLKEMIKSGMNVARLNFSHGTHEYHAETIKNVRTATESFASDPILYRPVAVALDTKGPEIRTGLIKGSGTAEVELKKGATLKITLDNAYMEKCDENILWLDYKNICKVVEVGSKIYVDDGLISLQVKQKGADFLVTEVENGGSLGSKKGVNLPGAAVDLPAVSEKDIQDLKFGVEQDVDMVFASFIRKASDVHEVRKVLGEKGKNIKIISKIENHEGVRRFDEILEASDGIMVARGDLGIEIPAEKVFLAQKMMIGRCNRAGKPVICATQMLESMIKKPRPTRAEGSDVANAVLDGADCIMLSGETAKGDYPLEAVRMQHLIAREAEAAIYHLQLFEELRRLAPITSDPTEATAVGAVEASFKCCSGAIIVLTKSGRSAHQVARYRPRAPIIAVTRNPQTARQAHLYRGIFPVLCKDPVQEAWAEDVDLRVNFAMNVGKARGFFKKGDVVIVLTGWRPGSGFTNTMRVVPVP
Chain of Alpha-galactosidase A (Homo sapiens) (P06280 whole entry, looked up): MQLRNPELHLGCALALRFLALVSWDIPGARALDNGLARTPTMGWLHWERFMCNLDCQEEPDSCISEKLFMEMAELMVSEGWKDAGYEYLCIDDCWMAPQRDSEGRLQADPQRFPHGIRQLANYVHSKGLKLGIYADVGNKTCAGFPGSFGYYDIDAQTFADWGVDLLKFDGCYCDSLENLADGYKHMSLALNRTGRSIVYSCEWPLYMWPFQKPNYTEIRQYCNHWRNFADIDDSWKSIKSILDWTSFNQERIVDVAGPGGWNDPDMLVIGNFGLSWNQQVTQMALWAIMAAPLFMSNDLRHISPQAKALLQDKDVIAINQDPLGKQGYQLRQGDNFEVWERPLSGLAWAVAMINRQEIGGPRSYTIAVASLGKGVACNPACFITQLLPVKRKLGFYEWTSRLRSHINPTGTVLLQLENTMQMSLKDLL
Chain of Guanine nucleotide-binding protein G(i) subunit alpha-1 (Homo sapiens) (P63096 whole entry, looked up): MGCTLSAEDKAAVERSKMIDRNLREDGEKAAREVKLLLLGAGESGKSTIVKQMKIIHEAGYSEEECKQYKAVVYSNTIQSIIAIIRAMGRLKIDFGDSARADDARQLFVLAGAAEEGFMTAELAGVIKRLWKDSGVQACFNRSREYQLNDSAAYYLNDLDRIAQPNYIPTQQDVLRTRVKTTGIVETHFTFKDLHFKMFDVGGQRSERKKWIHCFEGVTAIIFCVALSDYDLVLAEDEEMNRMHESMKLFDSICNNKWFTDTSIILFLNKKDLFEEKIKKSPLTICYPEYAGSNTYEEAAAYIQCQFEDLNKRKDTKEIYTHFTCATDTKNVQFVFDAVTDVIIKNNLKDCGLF

CN1CCN(CCc2ccc(Cl)c(Cl)c2)CC1
-12.9%: max response [5, 22]
inactive: Potency [2] > 46 µM | Potency [3] | Potency [4] | activity change, negative = inhibition [5] -0.655% | Potency [6] | Potency [7] | Potency [8] | Potency [9]
active: Potency [1] 25.1 µM
-14.6%: max response [5, 21]

O=C(O)/C=C1\CCCc2ccccc2[C@H]1O
20.5%: max response [5, 21]
inactive: Potency [2] > 46 µM | Potency [10] > 46 µM | Potency [3] | activity change, negative = inhibition [5] 4.3% | Potency [6] | Potency [7] | Potency [8] | Potency [9]
25.8%: max response [5, 22]

C[C@H](C[C@H](N)C(=O)O)C(=O)O
-13.2%: max response [5, 21]
-13.5%: max response [5, 22]
active: Potency [1] 31.6 µM
inactive: Potency [2] > 46 µM | Potency [10] > 46 µM | Potency [3] | Potency [4] | activity change, negative = inhibition [5] -1.92% | Potency [6] | Potency [7] | Potency [8] | Potency [9]

CC(=O)ON(C(C)=O)S(=O)(=O)c1ccc(Cl)cc1
inactive: Potency [1] | Potency [2] > 46 µM | Potency [10] > 46 µM | Potency [3] | Potency [4] | activity change, negative = inhibition [5] -5.19% | Potency [6] | Potency [7] | Potency [8] | Potency [9]
-20.7%: max response [5, 21]
-23.7%: max response [5, 22]

CCCCCCCCCCCCC/C=C\[C@@H](O)[C@H](CO)NC(C)=O
-0.444%: max response [5, 22]
inactive: Potency [2] > 46 µM | Potency [10] > 46 µM | Potency [3] | Potency [4] | activity change, negative = inhibition [5] -6.83% | Potency [7] | Potency [8] | Potency [9]
active: Potency [1] 20 µM | Potency [11] 3.16 µM
9.95%: max response [5, 21]

N[C@@H](CSS(=O)(=O)O)C(=O)O
7.41%: max response [5, 22]
active: Potency [1] 39.8 µM | Potency [6] 39.8 µM
inactive: Potency [2] > 46 µM | Potency [10] > 46 µM | Potency [4] | activity change, negative = inhibition [5] 3.51% | Potency [7] | Potency [8] | Potency [9]
2.48%: max response [5, 21]

C[C@@](N)(C(=O)O)c1ccc(P(=O)(O)O)cc1
-4.21%: max response [5, 22]
inactive: Potency [2] > 46 µM | Potency [10] > 46 µM | Potency [3] | activity change, negative = inhibition [5] -5.17% | Potency [6] | Potency [7] | Potency [8] | Potency [9]
active: Potency [1] 39.8 µM
0.435%: max response [5, 21]

N[C@@H](CO)C(=O)O
0.892%: max response [5, 21]
inactive: activity change, negative = inhibition [12] 6.64% | activity change, negative = inhibition [13] 1.99% | activity, negative = inhibition [14] -12.9% | Potency [2] > 46 µM | Potency [3] | Potency [4] | outcome [15] | Potency [16] | Potency [17] | outcome [18] | outcome [19] | outcome [20] | activity change, negative = inhibition [5] -1.57% | Potency [6] | Potency [7] | Potency [8] | Potency [9]
-1.78%: max response [5, 22]

O=C(O)COc1ccc(OCCNC[C@@H](O)COc2ccccc2)cc1
8.13%: max response [5, 21]
11.4%: max response [5, 22]
inactive: Potency [2] > 46 µM | Potency [10] > 46 µM | Potency [3] | activity change, negative = inhibition [5] 3.49% | Potency [6] | Potency [7] | Potency [8] | Potency [9]
active: Potency [1] 39.8 µM

O=C1C(c2ccccn2)=[N+]([O-])c2ccccc21
22.9%: max response [5, 22]
active: Potency [1] 0.158 µM
inactive: Potency [2] > 46 µM | Potency [10] > 46 µM | Potency [3] | Potency [4] | activity change, negative = inhibition [5] 3.2% | Potency [7] | Potency [8] | Potency [9]
20%: max response [5, 21]

Reference: PubChem BioAssay (NCATS)
